Activity calls are given as the source filed them. Where a call stands in place of a potency, no number is given. The call rests on the fitted dose curve.

Sequence of Muscarinic acetylcholine receptor M1 (Homo sapiens) (P11229 whole entry, looked up): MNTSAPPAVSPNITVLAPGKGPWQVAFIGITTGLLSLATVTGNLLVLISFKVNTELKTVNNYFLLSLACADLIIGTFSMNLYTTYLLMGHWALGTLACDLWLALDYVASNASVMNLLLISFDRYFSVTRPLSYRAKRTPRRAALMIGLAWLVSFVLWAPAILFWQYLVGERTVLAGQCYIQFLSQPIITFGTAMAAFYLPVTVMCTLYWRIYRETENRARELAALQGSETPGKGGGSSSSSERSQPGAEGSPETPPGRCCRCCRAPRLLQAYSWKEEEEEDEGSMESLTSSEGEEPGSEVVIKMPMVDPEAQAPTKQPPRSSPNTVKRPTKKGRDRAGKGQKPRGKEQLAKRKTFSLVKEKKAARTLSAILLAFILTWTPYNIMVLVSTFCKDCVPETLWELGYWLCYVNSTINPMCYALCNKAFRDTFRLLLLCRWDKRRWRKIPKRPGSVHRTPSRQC

This assay has as its target Muscarinic acetylcholine receptor M1 (Homo sapiens) (UniProt P11229). Nature of the assay: Cholinergic receptor muscarinic 1 (CHRM1) small molecule agonists, cell-based qHTS assay (AID 1963589). Further: nearly all actives have a fitted effect of over 35% in size. Particulars: CHRM1-CHO cells, agonist mode, calcium flux fluorescence; series mostly up to 76.8 µM. An excerpt:
National Center for Advancing Translational Sciences [NCATS]
Division of Preclinical Innovation [DPI]
U.S. Environmental Protection Agency [EPA]
National Institutes of Environmental Health Sciences [NIEHS]
National Toxicology Program [NTP]
U.S. Food and Drug Administration [FDA]
The CHRM1 is a muscarinic receptor. This receptor plays a crucial role in learning and memory processes and has long been identified as a promising therapeutic target for the improvement of cognitive decline in Alzheimer's disease (AD). The CHRM1-CHO cell line stably expressing human muscarinic acetylcholine receptor M1 (CHRM1) can be used for screening agonists and antagonists of interactions between CHRM1 and its ligands. The CHRM1-CHO Calcium Flux Assay is a homogeneous fluorescence-based assay for detecting the intracellular calcium level using FDSS kinetic plate reader system.
CHRM1-CHO cells were dispensed at 1000 cells/3uL/well in 1536-well black-clear bottom plates using a Multidrop Dispenser. After the assay plates were incubated at a 37 C/5% CO2 incubator for 18 h, 3 uL of Dye Loading Buffer was transferred to the assay plate by a Flying Reagent Dispenser. The assay plates were incubated at 37 C for 1h. For agonist mode, 23 nL of compounds dissolved in DMSO, positive controls or DMSO only was transferred to the assay plate by a pin tool. […] Each test compound was measured at 15 concentrations in three independent runs.
Background: Quantitative high-throughput screening tests each substance at several concentrations.
Turning to `Cc1ccccc1OCC(O)CO` (stereo not given), the Potency result is “inactive”.

Take `CC(C)c1cc2c(cc1S(=O)(=O)O)[C@@]1(C)CCC[C@@](C)(C(=O)O)[C@@H]1CC2`: the Potency result was “inactive”. For the compound `CCOC(=O)C(C)C(C)=O` (stereo not given), the Potency entry was “inactive”. As to `Cc1ccc(-c2ccccc2)cc1`, the Potency result was “inactive”. For `NS(=O)(=O)c1ccc(N2CCCCS2(=O)=O)cc1`, the Potency result was “inactive”.

For `CC(C#N)(CCC(=O)O)N=NC(C)(C#N)CCC(=O)O` (stereo not given), the Potency entry is “inactive”. Take `O=C(c1ccccc1O)c1ccccc1O`: the Potency result was “inactive”. Then `CC(O)CCCCn1c(=O)c2c(ncn2C)n(C)c1=O` (stereo not given), with “inactive”; and `CCCCCCOC(=O)CC`, with “inactive”. `[O-][n+]1ccc(Cl)cc1`: the Potency result was “inactive”. With `CCOCOCC`, the Potency entry was “inactive”. `C[C@@H]1CC(=O)NN=C1c1ccc(NN=C(C#N)C#N)cc1`: the Potency entry was “inactive”. On to `CCCCCCCC/C=C\CCCCCCCC(N)=O`, for which the Potency entry is “inactive”. Consider `CCCN[C@H]1CCc2nc(N)sc2C1`, for which the Potency entry is “inactive”. In the case of `CC(=O)CC(=O)Nc1ccccc1C`, the Potency entry is “inactive”. Take `O=S1(=O)OC(c2ccc(O)cc2)(c2ccc(O)cc2)c2ccccc21`: the Potency result was “inactive”. `C=CCOC(=O)CCCCCCCC`: the Potency result is “inactive”. `Cc1ccc(N(C)C)cc1`: the Potency entry is “inactive”. Turning to `CC(=O)CC(C)=O`, the Potency entry was “inactive”. As for `CCCCCC(C)=O`, the Potency entry is “inactive”. With `CC(C)c1cccc(O)c1`, the Potency result is “inactive”. Turning to `NS(=O)(=O)c1cc2c(cc1Cl)NC(CC1CCCC1)NS2(=O)=O` (stereo not given), the Potency entry is “inactive”.

With `C=C(C)[C@H]1CC=C(C)C(=O)C1`, the Potency entry was “inactive”.

Turning to `CCc1ccc(C)nc1`, the Potency entry was “inactive”. For `CC(CO)CO`, the Potency entry is “inactive”. As to `CC(C)CCCCCOC(=O)CS`, the Potency entry was “inactive”. Then `O=C1CC(c2ccc(Cl)cc2)CC(=O)N1`, with “inactive”; and `O=S(=O)(O)CC(O)CCl` (stereo not given), with “inactive”; and `CN(C)CCCNCCCN(C)C`, with “inactive”. As for `O=c1[nH][nH]c(=O)c2cc([N+](=O)[O-])ccc12`, the Potency entry was “inactive”.

Turning to `O=C(O)/C=C/c1cnc[nH]1`, the Potency result is “inactive”. As to `Cn1cc(S(C)=O)c(=O)c2ccc(F)cc21` (stereo not given), the Potency entry was “inactive”.

As for `CC(C)[C@H]1CC[C@@H](C)CC1=O`, the Potency entry is “inactive”. With `CC(=O)NCc1c(I)c(NC(C)=O)c(I)c(C(=O)O)c1I` the entry was “inactive”; with `Cc1c(N)cccc1C(F)(F)F`, “inactive”. With `O=[N+]([O-])c1ccc(F)cc1F` the entry was “inactive”. With `O=S(=O)(O)c1cccc(S(=O)(=O)O)c1` the entry was “inactive”; with `CC[C@H](C)[C@H](N)C(=O)O`, “inactive”; with `O=C1c2ccccc2C(=O)C1c1ccc2cc(S(=O)(=O)O)cc(S(=O)(=O)O)c2n1`, “inactive”. Take `CN(C)c1ccc2nc3ccc(=[N+](C)C)cc-3sc2c1`: the Potency entry was “inactive”.

The values above are taken from PubChem BioAssay (Tox21).
